Laboratory results as given in PubChem BioAssay.
The list shows a part of the results. A number with no mark means an inactive call. Calls of active or inactive are those of the source.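 How the source made its calls, unless noted: active means inhibition above the primary screen's cutoff, its mean inhibition plus 3 SD (cut at about 35% in these data); inactive means the rest.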

Columns and labels:
[1] = molecular target: Glutathione S-transferase omega-1 (Homo sapiens) (UniProt P78417); assay: GSTO1 inhibitor hit confirmation, counter-screen for RBBP9 inhibitor project, biochemical, fluorescence polarization, triplicate (AID 2176); conditions: recombinant GSTO1, probe fluorescence polarization; at 5.96 µM; active compounds read high;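 further: loss of polarization as inhibitors block binding of rhodamine sulfonate ester activity probe; 0% = GSTO1 with DMSO and 100% = wells lacking GSTO1 enzyme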
Glutathione S-transferase omega-1 (Homo sapiens), sequence (P78417 whole entry, looked up): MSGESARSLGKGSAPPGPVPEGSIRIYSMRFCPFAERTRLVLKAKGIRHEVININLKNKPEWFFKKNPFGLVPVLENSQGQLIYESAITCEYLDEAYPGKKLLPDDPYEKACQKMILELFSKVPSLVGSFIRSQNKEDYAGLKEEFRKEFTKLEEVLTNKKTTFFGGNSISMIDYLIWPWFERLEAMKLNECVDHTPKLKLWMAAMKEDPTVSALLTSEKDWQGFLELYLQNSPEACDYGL

[2] = molecular target: Serine protease HTRA1 (Homo sapiens) (UniProt Q92743); assay: HTRA1 protease inhibitors, retest, confirmation, biochemical, fluorescence polarization (AID 540248;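 active means mean inhibition over three repeats above a set limit taken from the earlier primary screen, cut at about 37% in these data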;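 further: 0% = HTRA1 with DMSO and 100% = wells lacking HTRA1; inhibitors block probe binding so polarization drops and inhibition rises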); conditions: recombinant HTRA1, FP-rhodamine activity-based probe, at 5.96 µM, active compounds read high
[3] = molecular target: (Lyso)-N-acylphosphatidylethanolamine lipase (Mus musculus) (UniProt Q8VD66); assay: ABHD4 inhibitors, retest, confirmation, biochemical, fluorescence polarization, mouse (AID 720658;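 active means mean inhibition across replicates above the hit cutoff set in the primary screen, cut at about 30% in these data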;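 further: 0% = wild-type ABHD4 with DMSO and 100% = catalytically dead S159A mutant with DMSO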); conditions: purified mABHD4, FP-Rh probe fluorescence polarization; at 8.92 µM; active compounds read high
(Lyso)-N-acylphosphatidylethanolamine lipase (Mus musculus), sequence (Q8VD66 whole entry, looked up): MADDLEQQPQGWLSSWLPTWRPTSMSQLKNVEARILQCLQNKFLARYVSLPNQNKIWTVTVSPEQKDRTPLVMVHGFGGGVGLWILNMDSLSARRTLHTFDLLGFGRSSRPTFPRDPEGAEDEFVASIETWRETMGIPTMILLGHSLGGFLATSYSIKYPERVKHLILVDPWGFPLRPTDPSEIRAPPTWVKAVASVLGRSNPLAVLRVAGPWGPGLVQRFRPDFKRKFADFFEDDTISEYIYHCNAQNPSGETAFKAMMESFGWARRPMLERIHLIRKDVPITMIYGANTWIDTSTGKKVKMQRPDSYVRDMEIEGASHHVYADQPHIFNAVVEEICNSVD

[4] = molecular target: Protein-arginine deiminase type-4 (Homo sapiens) (UniProt Q9UM07); assay: human PAD4 inhibitors, confirmation, biochemical, fluorescence polarization (AID 488796;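 active means mean inhibition across replicates above the hit cutoff set by the earlier primary screen, cut at about 15% in these data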;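 further: inhibitors block active-site labeling by the probe so polarization falls; 0% = PAD4 with probe and DMSO and 100% = probe without PAD4 enzyme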); conditions: recombinant PAD4, RCA probe fluorescence polarization; at 6.36 µM; active compounds read high
Protein-arginine deiminase type-4 (Homo sapiens), sequence (Q9UM07 whole entry, looked up): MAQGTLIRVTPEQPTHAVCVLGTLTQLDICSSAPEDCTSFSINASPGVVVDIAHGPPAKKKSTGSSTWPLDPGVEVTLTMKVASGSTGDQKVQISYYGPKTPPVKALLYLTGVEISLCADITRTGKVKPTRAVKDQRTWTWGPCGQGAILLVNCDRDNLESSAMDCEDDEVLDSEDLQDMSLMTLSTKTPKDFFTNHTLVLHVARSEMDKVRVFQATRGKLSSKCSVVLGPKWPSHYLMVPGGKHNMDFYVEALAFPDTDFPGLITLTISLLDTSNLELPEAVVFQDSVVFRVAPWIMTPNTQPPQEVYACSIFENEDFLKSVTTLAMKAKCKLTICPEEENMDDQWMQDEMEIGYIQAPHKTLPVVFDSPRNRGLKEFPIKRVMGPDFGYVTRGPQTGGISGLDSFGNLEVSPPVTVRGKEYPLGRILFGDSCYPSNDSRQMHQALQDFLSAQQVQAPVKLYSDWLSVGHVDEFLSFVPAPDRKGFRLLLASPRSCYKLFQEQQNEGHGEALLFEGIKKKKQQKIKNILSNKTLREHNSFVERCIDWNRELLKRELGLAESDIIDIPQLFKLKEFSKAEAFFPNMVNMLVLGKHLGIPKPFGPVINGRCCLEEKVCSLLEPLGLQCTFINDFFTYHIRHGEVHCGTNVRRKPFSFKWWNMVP

[5] = molecular target: Insulin-degrading enzyme (Homo sapiens) (UniProt P14735); assay: human IDE inhibitors in live cells, confirmation, fluorescence polarization, HEK cells, FAbetaB substrate (AID 435028;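 active means mean inhibition across triplicate wells above the cutoff set by the earlier primary insulin-degrading enzyme screen, cut at about 16% in these data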;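 further: 0% = DMSO wells and 100% = 60 µM reference IDE inhibitor Ii1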); conditions: FAbetaB cleavage, at 5.59 µM, active compounds read high
[6] = cytotoxicity in HEK cells, cytotoxicity control for IDE inhibitor project, cell-based, luminescence (AID 449730; in the data active means inhibition above about 22%;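 further: 0% = vehicle wells and 100% = reference cytotoxic drug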); conditions: HEK293 cytotoxicity, ATP luminescence; at 5.59 µM; active compounds read high
[7] = molecular target: Oxytocin receptor (Homo sapiens) (UniProt P30559); assay: human OXTR agonists, confirmation, fluorescence, CHO-OTR cells, triplicate (AID 434963;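 active means mean activation above about 20% derived from the earlier single-dose screen, limit read from the data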;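 further: peak over minimum fluorescence ratio per well during a 100 second FLIPR read; 0% = DMSO alone and 100% = oxytocin high control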); conditions: Fluo-8 calcium fluorescence, agonist, at 3 µM, active compounds read high
Oxytocin receptor (Homo sapiens), sequence (P30559 whole entry, looked up): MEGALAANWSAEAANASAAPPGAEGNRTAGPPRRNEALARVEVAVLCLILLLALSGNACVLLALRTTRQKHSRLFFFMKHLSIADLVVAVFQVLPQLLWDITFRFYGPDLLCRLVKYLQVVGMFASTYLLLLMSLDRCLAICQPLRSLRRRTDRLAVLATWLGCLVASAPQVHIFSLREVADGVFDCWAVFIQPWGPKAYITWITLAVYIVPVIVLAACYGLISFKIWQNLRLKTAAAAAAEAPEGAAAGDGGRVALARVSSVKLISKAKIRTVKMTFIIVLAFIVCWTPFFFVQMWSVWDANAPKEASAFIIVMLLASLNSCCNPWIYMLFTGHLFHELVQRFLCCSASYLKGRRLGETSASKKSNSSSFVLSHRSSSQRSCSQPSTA

[8] = molecular target: Vasopressin V1a receptor (Homo sapiens) (UniProt P37288); assay: V1a receptor agonists, calcium signal, counter-screen for OXTR agonist project, triplicate, fluorescence, CHO-V1R cells (AID 434991;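 active means mean activation over triplicate exceeds the hit threshold set in the earlier primary screen, cut at about 20% in these data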;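 further: peak over basal fluorescence ratio within a 100 second read; 0% = DMSO alone and 100% = 3 nM vasopressin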); conditions: Fluo-8 calcium fluorescence, at 3 µM, active compounds read high
[9] = molecular target: Photoreceptor-specific nuclear receptor (Homo sapiens) (UniProt Q9Y5X4); assay: NR2E3 agonists, confirmation, biochemical, TR-FRET (AID 2379; in the data active means activation above about 20%); conditions: cell-free NR2E3 corepressor release, 5 h, at 3.98 µM, active compounds read high
Photoreceptor-specific nuclear receptor (Homo sapiens), sequence (Q9Y5X4 whole entry, looked up): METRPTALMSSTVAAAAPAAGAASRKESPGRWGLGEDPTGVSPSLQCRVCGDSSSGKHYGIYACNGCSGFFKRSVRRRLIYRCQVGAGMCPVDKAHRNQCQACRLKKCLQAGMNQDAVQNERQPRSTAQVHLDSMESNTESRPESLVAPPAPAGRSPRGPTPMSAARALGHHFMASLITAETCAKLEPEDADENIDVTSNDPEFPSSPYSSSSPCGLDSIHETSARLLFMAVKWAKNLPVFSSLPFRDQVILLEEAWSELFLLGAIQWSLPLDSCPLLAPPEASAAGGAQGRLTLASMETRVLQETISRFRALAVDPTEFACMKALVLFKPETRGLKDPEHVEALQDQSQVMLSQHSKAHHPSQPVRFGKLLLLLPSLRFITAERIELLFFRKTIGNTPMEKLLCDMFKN

[10] = molecular target: Peroxisome proliferator-activated receptor gamma (Homo sapiens) + Nuclear receptor corepressor 2 (Homo sapiens) (UniProt P37231+Q9Y618); assay: agonists of PPARg-NCOR2 corepressor interaction, counter-screen for NR2E3 agonist project, biochemical, TR-FRET (AID 504787; in the data active means inhibition above about 20%;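 further: 0% = DMSO vehicle and 100% = wells without protein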); conditions: TR-FRET PPARg-NCOR2 coregulator interaction, at 3.98 µM, active compounds read high
Peroxisome proliferator-activated receptor gamma (Homo sapiens) + Nuclear receptor corepressor 2 (Homo sapiens), sequence (P37231 whole entry, looked up): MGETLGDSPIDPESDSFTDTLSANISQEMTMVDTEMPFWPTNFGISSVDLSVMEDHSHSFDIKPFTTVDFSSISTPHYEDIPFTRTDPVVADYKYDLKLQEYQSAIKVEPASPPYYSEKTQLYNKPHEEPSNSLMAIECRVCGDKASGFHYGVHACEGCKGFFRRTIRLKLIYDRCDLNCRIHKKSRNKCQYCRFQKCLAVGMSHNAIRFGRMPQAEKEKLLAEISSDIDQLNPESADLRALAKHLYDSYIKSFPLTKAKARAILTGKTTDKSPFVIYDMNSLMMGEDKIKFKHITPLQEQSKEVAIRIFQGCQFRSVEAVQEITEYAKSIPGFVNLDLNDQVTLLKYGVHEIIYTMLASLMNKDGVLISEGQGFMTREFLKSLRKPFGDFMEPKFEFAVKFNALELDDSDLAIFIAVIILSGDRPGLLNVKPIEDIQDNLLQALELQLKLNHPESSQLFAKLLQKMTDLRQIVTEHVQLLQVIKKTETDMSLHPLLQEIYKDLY
Peroxisome proliferator-activated receptor gamma (Homo sapiens) + Nuclear receptor corepressor 2 (Homo sapiens), sequence (Q9Y618 whole entry, looked up): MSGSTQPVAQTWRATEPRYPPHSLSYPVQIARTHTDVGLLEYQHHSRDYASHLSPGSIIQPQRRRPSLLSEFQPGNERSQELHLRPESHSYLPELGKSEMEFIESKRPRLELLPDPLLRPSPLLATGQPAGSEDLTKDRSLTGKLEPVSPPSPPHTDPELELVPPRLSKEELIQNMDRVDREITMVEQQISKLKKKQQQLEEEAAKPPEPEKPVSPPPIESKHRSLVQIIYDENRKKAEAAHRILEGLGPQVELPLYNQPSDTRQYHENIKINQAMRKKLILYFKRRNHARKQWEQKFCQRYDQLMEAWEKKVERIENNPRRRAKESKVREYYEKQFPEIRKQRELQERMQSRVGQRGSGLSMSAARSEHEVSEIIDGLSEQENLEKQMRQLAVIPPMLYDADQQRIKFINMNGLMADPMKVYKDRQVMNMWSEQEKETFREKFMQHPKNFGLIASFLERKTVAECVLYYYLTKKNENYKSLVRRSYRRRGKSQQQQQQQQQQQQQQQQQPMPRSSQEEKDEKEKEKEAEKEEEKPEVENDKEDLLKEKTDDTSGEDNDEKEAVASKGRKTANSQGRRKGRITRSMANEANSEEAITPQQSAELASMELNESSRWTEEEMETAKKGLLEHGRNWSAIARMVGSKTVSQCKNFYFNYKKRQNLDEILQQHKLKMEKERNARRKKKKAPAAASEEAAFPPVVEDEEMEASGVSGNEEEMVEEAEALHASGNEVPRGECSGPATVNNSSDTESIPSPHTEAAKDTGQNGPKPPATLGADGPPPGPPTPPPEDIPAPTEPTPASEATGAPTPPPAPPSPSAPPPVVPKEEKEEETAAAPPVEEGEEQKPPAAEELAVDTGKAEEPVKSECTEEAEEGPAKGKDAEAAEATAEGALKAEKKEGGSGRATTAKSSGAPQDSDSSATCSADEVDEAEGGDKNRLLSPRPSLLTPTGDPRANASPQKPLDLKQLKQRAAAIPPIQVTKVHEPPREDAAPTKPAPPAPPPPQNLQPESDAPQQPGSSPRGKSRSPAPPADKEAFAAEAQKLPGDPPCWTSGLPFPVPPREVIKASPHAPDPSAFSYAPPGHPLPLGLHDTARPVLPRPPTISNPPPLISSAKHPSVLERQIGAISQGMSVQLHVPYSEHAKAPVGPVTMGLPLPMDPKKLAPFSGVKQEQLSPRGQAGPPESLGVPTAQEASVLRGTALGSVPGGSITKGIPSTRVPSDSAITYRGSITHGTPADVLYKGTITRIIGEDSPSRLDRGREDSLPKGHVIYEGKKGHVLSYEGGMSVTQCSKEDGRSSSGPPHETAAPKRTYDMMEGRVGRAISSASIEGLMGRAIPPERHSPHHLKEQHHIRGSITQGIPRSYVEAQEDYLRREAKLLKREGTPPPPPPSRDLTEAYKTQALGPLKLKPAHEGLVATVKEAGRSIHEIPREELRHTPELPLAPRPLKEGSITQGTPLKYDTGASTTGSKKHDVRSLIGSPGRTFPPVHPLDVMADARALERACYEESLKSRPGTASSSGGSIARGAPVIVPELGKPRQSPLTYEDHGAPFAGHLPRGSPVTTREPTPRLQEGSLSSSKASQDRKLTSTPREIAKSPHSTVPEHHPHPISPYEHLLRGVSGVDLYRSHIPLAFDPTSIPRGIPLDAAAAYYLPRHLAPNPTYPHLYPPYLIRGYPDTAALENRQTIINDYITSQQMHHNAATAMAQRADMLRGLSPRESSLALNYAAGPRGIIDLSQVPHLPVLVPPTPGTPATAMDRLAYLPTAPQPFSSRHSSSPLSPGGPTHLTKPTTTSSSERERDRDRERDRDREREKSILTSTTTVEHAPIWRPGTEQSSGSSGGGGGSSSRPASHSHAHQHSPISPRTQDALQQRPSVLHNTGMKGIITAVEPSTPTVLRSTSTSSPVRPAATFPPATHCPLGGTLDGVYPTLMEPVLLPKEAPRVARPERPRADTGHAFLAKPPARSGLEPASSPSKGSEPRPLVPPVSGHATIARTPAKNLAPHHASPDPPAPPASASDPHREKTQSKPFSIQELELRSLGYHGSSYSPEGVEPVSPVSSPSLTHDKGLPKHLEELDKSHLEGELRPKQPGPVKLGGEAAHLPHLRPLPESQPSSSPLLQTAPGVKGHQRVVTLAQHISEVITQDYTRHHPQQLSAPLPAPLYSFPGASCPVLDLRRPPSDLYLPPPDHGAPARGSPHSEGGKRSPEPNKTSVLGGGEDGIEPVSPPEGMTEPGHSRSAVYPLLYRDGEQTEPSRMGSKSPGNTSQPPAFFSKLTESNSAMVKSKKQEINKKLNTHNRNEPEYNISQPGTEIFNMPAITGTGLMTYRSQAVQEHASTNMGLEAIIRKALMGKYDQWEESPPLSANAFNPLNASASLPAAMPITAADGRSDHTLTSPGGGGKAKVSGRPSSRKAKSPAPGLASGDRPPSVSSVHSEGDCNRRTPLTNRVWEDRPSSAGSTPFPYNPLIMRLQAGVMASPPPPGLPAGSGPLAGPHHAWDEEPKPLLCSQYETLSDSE

[11] = molecular target: Lytic switch protein BZLF1 (Epstein-Barr virus (strain B95-8)) (UniProt P03206); assay: EBV Zta binding to ZRE DNA, inhibitors, confirmation, biochemical, fluorescence polarization, triplicate (AID 2361;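 active means mean inhibition across triplicate runs above the hit threshold derived for the original primary screen, cut at about 33% in these data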;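 further: 0% = Zta with DMSO and 100% = wells lacking Zta protein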); conditions: at 11.1 µM, active compounds read high
[12] = system: Epstein-Barr virus nuclear antigen 1 (EBNA-1), Human herpesvirus 4; assay: EBNA-1 DNA-binding inhibition, counter-screen for ZTA inhibitor project, biochemical, fluorescence polarization (AID 2362; call rule not given here); conditions: at 14.8 µM, active compounds read high
[13] = Gal4-VP16 luciferase reporter inhibitors, counter-screen for COUP-TFII antagonist project, cell-based, luminescence, HEK293 (AID 687007; in the data active means inhibition above about 13%); conditions: at 8.5 µM, active compounds read high
[14] = molecular target: COUP transcription factor 2 (Homo sapiens) (UniProt P24468); assay: NR2F2 transcriptional activity inhibitors, confirmation, cell-based, luciferase reporter, HEK293, triplicate (AID 687008;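 active means mean inhibition over three repeats above a set limit taken from the earlier primary screen, cut at about 38% in these data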;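 further: 100% = cells given the luciferase reporter alone without the COUP-TF2 vector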); conditions: HEK293 NGFI-A luciferase reporter, luminescence; at 8.5 µM; active compounds read high
[15] = molecular target: Galanin receptor type 2 (Homo sapiens) (UniProt O43603); assay: GALR2 antagonists, retest of hits, confirmation, cell-based (AID 866; in the data active means inhibition above about 27%;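 further: cells stimulated with galanin at about its EC80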); conditions: GALR2-expressing cells, antagonist mode, at 4 µM, active compounds read high
[16] = inhibitors of NFAT-driven beta-lactamase reporter, confirmation, counter-screen for GALR2 antagonist project, CHO NFAT-bla cells, FRET readout (AID 867;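 active means inhibition above the mean inhibition across tested compounds plus 3 SD, cut at about 27% in these data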;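 further: 0% = 500 nM thapsigargin stimulated wells and 100% = unstimulated BSA only wells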); conditions: thapsigargin-stimulated, at 4.2 µM, active compounds read high

Oc1ccc(CNc2ccccc2O)cc1
inhibition [1]: 21.7% | inhibition [2]: 29% | inhibition [3]: 37.2% (active)

CC(C)CC[n+]1ccn(C2=C([O-])c3ccccc3C(=O)/C2=N\S(=O)(=O)c2ccccc2)c1
inhibition [1]: 68.2% (active)

COc1ccccc1CCCNC(=O)C1CCC(=O)N(CCN2CCOCC2)C1 (stereo unspecified)
inhibition [1]: 5.53%

CCN(C(=O)COC(=O)c1cc(NS(=O)(=O)c2ccc(Cl)c([N+](=O)[O-])c2)ccc1O)C1CCCCC1
inhibition [1]: 32.6%

COc1ccc(-c2csc(Nc3ccc(O)cc3)n2)cc1
inhibition [1]: 7.69%

COc1ccc(S(=O)(=O)N2CCOCC2)cc1NC(=O)CSc1ncnc2ccccc12
inhibition [1]: 15.2% | inhibition [4]: 0.87%

Cc1[nH][nH]c(=O)c1C(c1ccc(-c2ccc(Cl)cc2)o1)c1c(C)[nH][nH]c1=O
inhibition [1]: 22.6% | inhibition [4]: 2.58%

COCCN1C=C2C(=O)C(C)(OC(=O)C3CCCC3)C(=O)C=C2C=C1c1ccsc1 (stereo unspecified)
inhibition [1]: 7.54% | inhibition [4]: -1.24%

CC/C(=N/Nc1ccccc1)c1cnnc(SC)n1
inhibition [1]: 9.56%

O=c1c(/C=N/O)coc2ccc(Cl)cc12
inhibition [1]: 4.5%

O=C(c1cccnc1)N(c1cc2sc(=O)oc2c2ccccc12)S(=O)(=O)c1ccccc1
inhibition [1]: 6.84% | inhibition [5]: 3.36% | inhibition [6]: 10.9% | inhibition [3]: 17.6%

CCOc1c(Br)cc(/C=C2\C(=O)N(CCC#N)N=C2C)cc1OC
inhibition [1]: 3.85% | inhibition [4]: -1.18%

Cc1cccc(N2CCN(c3ccc(NC(=O)/C=C\C(=O)O)cc3)CC2)c1
inhibition [1]: 7.27% | inhibition [2]: 6.16% | inhibition [3]: 0.64%

CC1=CC2=NC(=O)/C(=C/c3coc4ccccc4c3=O)C(=N)N2O1
activation [7]: 40% (active) | activation [8]: 36.5% (active)

CN(Cc1ccccc1)Cc1ccccc1F
activation (reported as inhibition) [9]: -2.78% | inhibition [10]: -3.03%

NC(=O)C1=C[C@H](c2csc3ccccc23)C[C@H](OCc2ccc(CO)cc2)O1
activation [7]: 17.8% | activation [8]: 10.2%

CC1(C)CC[C@@]2(C(=O)O)C(C1)C1=CCC3[C@@]4(C)CC[C@H](O)C(C)(C)C4CC[C@@]3(C)[C@]1(C)C[C@H]2O (stereo partly specified)
activation [7]: 67.3% (active) | activation [8]: 1.34%

COc1ccc(NS(=O)(=O)c2ccc(NC(=S)NC(=O)CC(C)C)cc2)cc1
activation [7]: 12.6% | activation [8]: 12.8%

C=CCOc1cccc(C2C(C(=O)c3ccc(C)o3)=C(O)C(=O)N2CCCn2ccnc2)c1 (stereo unspecified)
activation (reported as inhibition) [9]: 9.01% | inhibition [10]: 7.51%

COc1cc2[nH]c(=S)n(Cc3ccc(C)o3)c(=O)c2cc1OC
activation (reported as inhibition) [9]: -5.72% | inhibition [10]: -2.05%

CCC(=O)Nc1ccc(Nc2nc(Cl)nc(Nc3ccc(NC(=O)CC)cc3)n2)cc1
inhibition [11]: -2.63% | inhibition [12]: 5.66%

O=C(NNC(=S)NC(=O)c1cn(-c2ccccc2)nc1-c1ccccc1)c1ccncc1
activation [7]: 4.81% | activation [8]: 9.53%

CC(CO)(CO)NC(=O)c1ccc(=O)[nH]n1
activation [7]: -0.33% | activation [8]: 0.63%

N#Cc1ccccc1Sc1ccccc1C(=O)OCC(=O)NC1CCCCC1
activation (reported as inhibition) [9]: 10.1% | inhibition [10]: 21.8% (active)

CC(C)c1ccc(C2C(C(=O)c3ccco3)=C(O)C(=O)N2CC2CCCO2)cc1 (stereo unspecified)
activation (reported as inhibition) [9]: -0.08% | inhibition [10]: 1.84%

N#Cc1c(N)nc2c3c(sc(=N)c2c1N)NC(=O)CC3c1ccccc1Cl (stereo unspecified)
activation (reported as inhibition) [9]: -9.26% | inhibition [10]: -7.41%

c1ccc(C2CNCc3c2ccc2ccccc32)cc1 (stereo unspecified)
activation [7]: 15.8% | activation [8]: 6.47%

CCCc1ccc(OCC(=O)NNC(=S)NC(=O)c2ccco2)cc1
activation [7]: 13.2% | activation [8]: 20.2%

O=C1C(=O)N(CCN2CCOCC2)C(c2cccc(Cl)c2)/C1=C(/O)c1ccc2c(c1)OCO2 (stereo unspecified)
activation (reported as inhibition) [9]: 32.8% (active) | inhibition [10]: 31.2% (active)

CCOC(=O)C1=C(c2ccc(OC)cc2)C(=O)c2ccccc2C1=O
inhibition [1]: 8.3% | inhibition [13]: 80.8% (active) | inhibition [14]: 93.5% (active)

Cn1c(SCC(=O)N/N=C/c2ccc(O)c(O)c2)nc2ccccc21
inhibition [1]: 3.76% | inhibition [2]: 72.4% (active) | inhibition [3]: 14.6%

COc1cc(C(CCN2CCN(c3ccccc3)CC2)c2c(OC)cc(OC)c3ccc(=O)oc23)cc(OC)c1OC (stereo unspecified)
activation [7]: -0.33% | activation [8]: 0.28%

CC1=C/C(=N\OS(=O)(=O)c2ccccc2)C=CC1=O
inhibition [15]: 90% (active) | inhibition [16]: 83.7% (active) | inhibition [1]: 7.61%

O=C(c1ccco1)N1CCN(C(=O)C2CC(c3ccc(F)cc3)=NO2)CC1 (stereo unspecified)
activation [7]: -0.63% | activation [8]: 0.05%

COc1ccc(Cl)cc1NC(=O)NCC1CCN(Cc2ccccc2F)CC1
activation [7]: 7.35% | activation [8]: 6.95%
